We go through 84 compounds from PubChem BioAssay AID463173 (ICCB-Longwood Screening Facility, Harvard Medical School, 2010).

The campaign covered roughly 52,000 compounds. About 4,300 (8.3%) were called active. No stated cut-off is given here; in the data, active means survival mostly below about 52% (no sharp cut-off); inactive means mostly above about 56%. This excerpt belongs to a sample that is enriched for actives.

For this assay, the system named is DeltatarO mutant. As to the kind of experiment: S. aureus survival, RN4220 and DeltatarO strains – OD600, teichoic acid synthesis inhibitors, primary screen (AID 463173). Particulars: S. aureus RN4220 wild type/DeltatarO growth, OD600, 18 h, stronger effect = lower value, screened at 18.75 µg/mL (by protocol).
Regarding `Cc1ccc2oc(C(=O)N(Cc3cccc(F)c3)C3CCS(=O)(=O)C3)c(C)c2c1` (centres undefined), the survival was 76% (inactive).

Take `O=c1c2c3c(sc2nc(NCCO)n1-c1ccccc1)CCCC3`: the survival is 92% (inactive).

In the case of `Cc1c(C(=O)N2CCC(C)CC2)c(S(=O)(=O)NCc2ccc(Cl)cc2)c(C)n1C`, the survival was 128% (inactive).

In the case of `COc1ccc(-c2cn3cccnc3n2)cc1NC(=O)c1cc(C)cc(C)c1`, the survival was 61% (inactive).

`Cc1cccc(C)c1-n1ncc(C(=O)N2CCN(c3ncccn3)CC2)c1C1CCN(C(=O)OC(C)(C)C)CC1`: the survival was 95% (inactive).

For the compound `CCOc1ccc(NC(=O)Cn2cc(C(=O)c3ccc(CC)cc3)c(=O)c3cc(OC)c(OC)cc32)cc1`, the survival is 98% (inactive).

On to `O=c1c(N2CCc3ccccc3C2)csc2ccc(Br)cc12`, for which the survival is 78% (inactive).

With `Cc1ccc(C(c2nnnn2C2CCCC2)N2CCc3ccccc32)cc1` (centres undefined), the survival was 100% (inactive).

On to `COc1ccc(C(=O)NNc2ncnc3c2cnn3-c2ccc(C)cc2C)cc1`, for which the survival is 0% (active).

In the case of `CCOc1cc(Cn2c(-c3ccc(O)c(OCC)c3)nc3ccccc32)ccc1O`, the survival was 73% (inactive).

For `O=C(CSc1nc2c(oc3ccccc32)c(=O)[nH]1)Nc1cccc(Cl)c1`, the survival was 37% (active).

With `CCOc1cccc2cc(-c3nc4sc5c(c4c(=O)[nH]3)CCC(C(C)(C)C)C5)c(=O)oc12` (centres undefined), the survival is 79% (inactive).

`CCC(=O)N1CCc2cc(CNC(=O)C(CC)c3ccccc3)ccc21` (centres undefined): the survival was 92% (inactive).

For the compound `COc1cc(C(=O)N2CCC(c3nc4ccccc4s3)CC2)cc(OC)c1OC`, the survival was 74% (inactive).

On to `COc1ccccc1NC(=O)Cn1c(=O)n(CCc2ccccc2)c(=O)c2sc3ccccc3c21`, for which the survival was 74% (inactive).

As to `CC(C)C1N=C2c3ccccc3N=C(SCC(=O)NCc3ccc(F)cc3)N2C1=O` (centres undefined), the survival is 73% (inactive).

For `Cc1cccc(NC(=O)c2oc3ccccc3c2NC(=O)Cc2coc3ccc(C(C)C)cc23)c1`, the survival was 67% (inactive).

As for `CCCSc1ncc(Cl)c(C(=O)NCc2ccc(OC)cc2)n1`, the survival is 52% (inactive).

With `CCc1c(C)sc2c1CCN(C(=O)Nc1cc(C)ccc1OC)C2c1ccc(F)cc1` (centres undefined), the survival is 144% (inactive).

For `COc1cc(NC(=O)c2ncn(-c3ccccc3)n2)cc(OC)c1`, the survival is 63% (inactive).

With `CCOc1ccc(N2CC(NC(=O)Cc3ccccc3)CC2=O)cc1` (centres undefined), the survival was 135% (inactive).

Consider `CC(C)COc1ccc(C(=O)Nc2nnc(S(=O)(=O)N(C)Cc3ccco3)s2)cc1`, for which the survival is 79% (inactive).

`CCn1c2ccccc2c2cc(NC(=O)COc3ccc(C)c(C)c3)ccc21`: the survival was 119% (inactive).

For `COc1cccc(NC(=O)CN(CCc2ccccc2)S(=O)(=O)c2ccc(Cl)cc2)c1`, the survival was 52% (inactive).

As to `COc1cc(C2CC(=O)Nc3ccc4ccccc4c32)ccc1OC(=O)C(C)C` (centres undefined), the survival is 67% (inactive).

`CCOc1ccc(CNC(=O)C2CCCN(S(=O)(=O)c3ccc4c(c3)CCCC(=O)N4)C2)cc1` (centres undefined): the survival was 75% (inactive).

Consider `CC(C)CNCC1OCc2ccccc2CO1`, for which the survival was 98% (inactive).

As to `Cc1nn(S(=O)(=O)c2ccc(F)cc2)c(C)c1S(=O)(=O)N1CCCCC1`, the survival was 72% (inactive).

In the case of `CC(C)(C)c1ccc(C(=O)NNc2ncnc3c2cnn3-c2ccccc2)cc1`, the survival is 115% (inactive).

With `CN(C)c1ccc(CNC(=O)c2ccc3nc(CCc4ccccc4)oc3c2)cc1`, the survival was 93% (inactive).

Regarding `Cc1cc(N2CCC(C(=O)Nc3ccc(F)cc3F)CC2)n2nc(C)c(-c3ccc(Cl)cc3)c2n1`, the survival was 86% (inactive).

On to `O=C(O)CSc1nc2ccc(Cl)cc2[nH]1`, for which the survival was 84% (inactive).

`Clc1ccc2nc(NCc3ccccc3)c3nncn3c2c1`: the survival was 96% (inactive).

As for `COc1ccccc1-c1cc2nc(C)c(CCC(=O)Nc3cc(C)ccc3C)c(C)n2n1`, the survival was 60% (inactive).

Take `COc1ccc(CNC(=O)c2cc3c(-c4ccccc4F)nn(C)c3s2)cc1`: the survival is 61% (inactive).

For the compound `Cc1cccc(-c2nc(CSc3nncn4c3cc3sccc34)c(C)o2)c1`, the survival was 75% (inactive).

As to `COc1cccc2cc(C(=O)Nc3ccc(N4CCNCC4)cc3)c(=O)oc12`, the survival was 99% (inactive).

Turning to `C#CCn1c(/C=C/c2ccc(Cl)cc2)nc2ccccc21`, the survival is 10% (active).

Turning to `Cc1ccc(CNC(=O)CCC(=O)N2Cc3ccccc3Oc3ncccc32)cc1`, the survival is 71% (inactive).

With `Cc1nc2nc(NC(=O)c3ccc(Cl)cc3)[nH]n2c(=O)c1Cc1ccccc1`, the survival was 105% (inactive).

As to `CCC(Oc1ccccc1)C(=O)Nc1nnc(S(=O)(=O)Nc2ccccc2)s1` (centres undefined), the survival is 40% (active).

For `Cc1cc(N2CCC(C(O)(c3ccccc3)c3ccccc3)CC2)nc(C)n1`, the survival is 108% (inactive).

In the case of `Cc1ccc(/C=C2\SC(=O)NC2=S)o1`, the survival was 33% (active).

`CCCCN1C(=O)c2[nH]nc(-c3ccccc3O)c2C1c1ccc(C(C)(C)C)cc1` (centres undefined): the survival is 88% (inactive).

Take `CCOc1ccc(N2C(=O)CC(N3CCCCC3CC)C2=O)cc1` (centres undefined): the survival is 53% (active).

For the compound `COc1cc(OC)cc(C(=O)N2CCN(C(=O)COc3ccccc3)CC2)c1`, the survival is 54% (active).

As for `Cc1cccc(OC2CCS(=O)(=O)C2)c1` (centres undefined), the survival was 87% (inactive).

In the case of `COc1ccc(C(=O)Nc2ccc3nc(N4CCC(C)CC4)cc(C)c3c2)cc1`, the survival was 56% (inactive).

On to `Cc1ccc(Cl)cc1NC(=O)Cn1c(=O)n(CCC(=O)N2CCc3ccccc3C2)c(=O)c2ccccc21`, for which the survival is 102% (inactive).

`COCCCNC(=O)Nc1cc(C(=O)NCc2ccc(OC)cc2)ccc1N1CCCC1`: the survival was 67% (inactive).

As to `COc1cccc(CNC(=O)c2cc(S(=O)(=O)N3CCCCC3)cn2C)c1`, the survival was 0% (active).

Take `Cc1ccc(NC(=O)CSc2ncnc3c2sc2ccccc23)cc1C`: the survival is 113% (inactive).

Turning to `O=C(CN1C(=O)C2CCCCN2c2ccc(C(=O)N3CCCC3)cc21)NCc1ccccc1F` (centres undefined), the survival was 99% (inactive).

Consider `Cn1c(=O)c2c(nc(N3CCOCC3)n2Cc2cccc(Br)c2)n(C)c1=O`, for which the survival was 80% (inactive).

In the case of `C#CCN1CCc2cc(OC)c(OC)cc2C1C` (centres undefined), the survival is 101% (inactive).

`Cc1ccccc1CN1C(=O)C2(c3ccccc31)N(c1ccccc1)C(=O)CS2(=O)=O` (centres undefined): the survival is 124% (inactive).

For the compound `CNC(=O)C1CCC(Cn2c(=O)c3sccc3n(CC(=O)Nc3cc(F)ccc3F)c2=O)CC1` (centres undefined), the survival was 79% (inactive).

As for `O=C1N/C(=N/N=C\c2ccco2)SC1Cc1cccc(C(F)(F)F)c1` (centres undefined), the survival was 56% (inactive).

In the case of `COc1ccc(-c2nc3ccccc3n2Cc2ccccc2)cc1`, the survival was -1% (active).

On to `CCCc1nnc(NC(=O)c2nc(S(=O)(=O)Cc3ccc(C)cc3)ncc2Cl)s1`, for which the survival is 47% (inactive).

With `CCOC(=O)c1ccc(CN(Cc2ccccc2)S(=O)(=O)c2ccc(Cl)cc2)cc1`, the survival is 32% (active).

Take `CCOC(=O)c1c(C)[nH]c(C)c1S(=O)(=O)N1CCCC(C(=O)Nc2cc(C)ccc2C)C1` (centres undefined): the survival was 83% (inactive).

On to `COc1ccc(CNC(=O)C2CCCN(S(=O)(=O)c3ccc4c(ccn4C)c3)C2)c(OC)c1` (centres undefined), for which the survival was 25% (active).

Regarding `Cc1ccc(C(=O)Nc2ccccc2)cc1S(=O)(=O)Nc1ccccc1`, the survival was 46% (active).

As to `O=C(Nc1ccc(C(=O)N2CCN(c3cccc(Cl)c3)CC2)cc1)c1nsc2ccccc12`, the survival is 79% (inactive).

Turning to `Cc1nn2c(C)c(C(=O)NCC(C)c3ccccc3)cnc2c1-c1ccccc1` (centres undefined), the survival is 101% (inactive).

In the case of `COc1cc(OC)cc(C(=O)Nc2cc(-c3nc4cccnc4s3)ccc2C)c1`, the survival is 43% (active).

In the case of `CCOC(=O)c1cc2c(=O)n3ccccc3nc2n(CC2CCCO2)c1=NC(=O)c1ccc(OCC)cc1` (centres undefined), the survival is 51% (inactive).

`Cc1ccc(Nc2cc(C)nc3nc(Cc4ccc(Cl)cc4)nn23)cc1`: the survival is 52% (inactive).

Take `COC(=O)c1c(SC)nc2ccccc2c1OCc1ccccc1C`: the survival was 105% (inactive).

Regarding `CC(=O)Nc1ccc(NC(=O)CSc2nc3ccccc3nc2N2CCC(C)CC2)cc1`, the survival was 75% (inactive).

Turning to `Cc1cccc(NC(c2cccc(Cl)c2)c2ccc3cccnc3c2O)n1` (centres undefined), the survival is 2% (active).

Regarding `Cc1cccc(N2CCN(C(=O)c3cnn(-c4ccc(F)cc4F)c3C3CCN(C(=O)OC(C)(C)C)CC3)CC2)c1C`, the survival is 82% (inactive).

For `COc1ccc(Cl)cc1NC(=O)CCCn1c(=O)c2cccn2c2cccnc21`, the survival is 87% (inactive).

For the compound `COc1ccc(-c2nc3scc(CCNS(=O)(=O)c4cccs4)n3n2)cc1`, the survival was 6% (active).

As to `CCOC(=O)CSc1nc2ccccc2c(=O)n1-c1ccc(C(=O)NCCOC)cc1`, the survival is 96% (inactive).

As to `Cc1nn(-c2ccccc2)c2c1N(CCCC(=O)NCc1ccccc1)C(=O)CS2`, the survival is 99% (inactive).

On to `CCOC(=O)c1cc(NC(=O)c2ccc(F)cc2)c(=O)n2c1oc1ccc(Cl)cc12`, for which the survival was 127% (inactive).

Regarding `Cc1cccc(C)c1OCC(=O)NCC1(N(C)C)CCCCC1`, the survival is 86% (inactive).

With `Cc1ccc(C)c(N2CCN(S(=O)(=O)c3ccc(F)c(C(=O)Nc4ccc(Cl)cc4Cl)c3)CC2)c1`, the survival is 96% (inactive).

As to `Cc1ccc(C2=CC(c3c(F)cccc3Cl)n3ncnc3N2)cc1C` (centres undefined), the survival was 64% (inactive).

As for `O=C(c1ccc(F)cc1)c1cn(Cc2ccccc2F)c2cc3c(cc2c1=O)OCCO3`, the survival is 83% (inactive).

For `COC(=O)C1(C)NC(c2ccccc2C)C2C(=O)N(C)C(=O)C21` (centres undefined), the survival was 54% (active).

On to `COc1ccc(S(=O)(=O)c2c(SC)nn(Cc3ccccc3C)c2NC(C)=O)cc1`, for which the survival is 55% (inactive).
